Screen size: about 360,000 compounds; about 2,700 (0.75%) were called active. Rule as the data show it: active = inhibition above about 4.5%; inactive = the rest. Only a selection was taken, and actives are over-represented in it overall.

The assay deals with Methionine sulfoxide reductase A (Bos taurus). The assay can be described thus: inhibition of methionine sulfoxide reductase A – biochemical, absorbance, bovine, HTS, primary screen (AID 651718).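 Also: 0% = vehicle wells with enzyme and 100% = reference inhibitor wells.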 The settings on record: purified bovine MsrA, absorbance read-out; at 15.5 µM; active compounds read high.
By inhibition is commonly meant the change of the read-out against control, counted positive when it falls. Turning to `CCOc1ccc(-c2cc(C)[n+](CCN(CC)CC)c(-c3ccc(OCC)cc3)c2)cc1`, the inhibition is 5.24% (active).

`Clc1ccc([C@@H]2CC3CCC2N3)cn1` (stereo not given in full): the inhibition was -0.82% (inactive).

Take `CS(=O)(=O)N1CCC2CCNC2C1` (stereo not given): the inhibition was 0.9% (inactive).

Regarding `Cc1ccc(CN2CCCC(C(=O)c3ccc4c(c3)OCO4)C2)cc1C` (stereo not given), the inhibition was 0.84% (inactive).

In the case of `COC1C(O)C(C)OC(OC2CCC3(C=O)C(CCC4C3CCC3(C)C(C5=CC(=O)OC5)CCC43O)C2)C1O` (stereo not given), the inhibition was 0.09% (inactive).

Consider `CCC(C)NC1(c2ccccc2)CCCCC1` (stereo not given), for which the inhibition was -0.91% (inactive).

Consider `O=S(=O)(c1ccccc1)N1CCC2CCNC2C1` (stereo not given), for which the inhibition is -0.74% (inactive).

Consider `CCCCC(=O)N/N=C/c1c(O)n(CC)c(=S)n(CC)c1=O`, for which the inhibition is 5.43% (active).

Consider `COc1ccc2c(c1)[C@@]13CCCCC1[C@@H](C2)NCC3` (stereo not given in full), for which the inhibition was 0.27% (inactive).

Take `Brc1ccc2c(c1)CNCc1cnnn1-2`: the inhibition is -0.08% (inactive).

Regarding `CCN(CC)C(=O)[C@@H]1C=C2c3cccc4[nH]c(Br)c(c34)C[C@H]2N(C)C1`, the inhibition was 0% (inactive).

`Cc1cc(N2CCNC[C@@H]2C)ccc1N1CC[C@H](O)C1`: the inhibition is 0% (inactive).

Regarding `COc1ccc(C(=O)C2CCCN(Cc3ccc(C)s3)C2)cc1OC` (stereo not given), the inhibition is 4.73% (active).

With `COc1cccc(CN2CCCC(C(=O)c3ccccc3SC)C2)c1O` (stereo not given), the inhibition is 1.68% (inactive).

For `COc1cc(OC)cc(C(=O)NCCN2CCC3(CC2)C(=O)NCN3c2ccccc2)c1`, the inhibition was 0% (inactive).
